Screening data: PubChem BioAssay, National Center for Advancing Translational Sciences (NCATS)
Hits are enriched below; roughly 21% of the tested compounds scored in any of these assays.
Shiga inhibitor = blocks Shiga toxin action in Vero cells; Vero cells, Shiga toxin protein synthesis inhibition reporter; 290,000 tested, 9.2% active; inhibition, % at 38.7 µM; in the data active = inhibition mostly above about 28%, no sharp cut-off; inactive = mostly below about 43%; also: 0% is about no effect
Pf growth 96h = P. falciparum growth inhibition at 96 hours; P. falciparum luciferase reporter growth, 96 h; AID 504834; 320,000 tested, 6.9% active; Potency, µM (titrated, usually from 28.7 µM), for the others: at the highest dose activity change, negative = inhibition, hits mostly inhibitors; also: potency is read from the fitted curve at half-maximal effect; % is scaled to controls: 0 for no effect and ±100 for the full control effect
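P. falciparum expressing integrated firefly luciferase, in erythrocytes at 2% hematocrit, 0.05% parasitemia, incubated with compounds 96 h at 37 C, 5% CO2. Growth inhibition read as loss of luminescence; two-generation exposure targets delayed-death apicoplast inhibitors.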
CHX counter = counter-screen hit for Shiga toxin inhibitors, cycloheximide | AID 2314 | 300,000 tested, 12% active | max response, % | cell reporter, cycloheximide protein synthesis inhibition counterscreen; in the data active = max response mostly above about 13%, no sharp cut-off; inactive = mostly below about 14%; also: read at 38.3 µM for the half of the compounds with a filed dose; 0% is about no effect
Pf growth 48h = inhibits P. falciparum growth in the first generation, 48 h; AID 504832; 310,000 tested, 5.9% active; P. falciparum luciferase growth in erythrocytes, 48 h; Potency, µM (doses to about 28.7 µM), for inactives: at the top dose activity change, negative = inhibition, most hits filed as inhibitors; also: potency is read from the fitted curve at half-maximal effect; % is scaled to controls: 0 for no effect and ±100 for the full control effect
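Cell-based growth assay: transgenic P. falciparum expressing firefly luciferase, cultured in red cells within RPMI 1640 containing 0.5% w/v Albumax, 24 mM bicarbonate and gentamycin. A drop in luciferase activity indicates inhibition.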
HCV inh = HCV inhibition | Potency, µM (top dose mostly 41.8 µM), for inactives: top-dose activity change, negative = inhibition, usual class: inhibitors | Huh7.5.1 HCVcc-Cre infection, luciferase reporter, 44 h | 340,000 tested, 3.4% active; also: potency is read from the fitted curve at half-maximal effect; % is scaled to controls: 0 for no effect and ±100 for the full control effect
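Seed cells (1,000/well) for 4 h; treat with compound and infect with HCVcc-Cre, moi about 0.5. Incubate 44 h, then detect luciferase activity.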
HCMV inh = inhibitors of human cytomegalovirus; HFF cells, HCMV-luciferase reporter, 72 h; active compounds read low; activity change, negative = inhibition, % at 57.5 µM; 410,000 tested, 4.5% active; AID 1259415; in the data active = activity change below about -60%; inconclusive = no clear call, values can overlap the other calls; inactive = above about -39%; also: % is scaled to controls: 0 for no effect and ±100 for the full control effect
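HFF cells seeded 16 h at 37C, treated with compounds, infected with luciferase-reporter HCMV at MOI 1 PFU/cell; luciferase read at 72 h post infection, normalized to buffer-only and Salinomycin controls.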
Starred values were filed as active, the others as inactive; ? = inconclusive; . = not tested or not shown. Unless noted, calls follow the shape of the dose curve; as a rule, active = well fitted inhibition curve with a large enough effect; inconclusive = small, poorly fitted or top-dose-only effect, or another doubt; inactive = no such curve, though single readings can be large or run the other way.

SMILES	Shiga inhibitor	Pf growth 96h	CHX counter	Pf growth 48h	HCV inh	HCMV inh
CCOC(=O)c1c(C)[nH]c(C)c1C(=O)CSc1nnnn1-c1ccccc1	-13	12µM*	-1	.	?	0
CCOc1ccc(/C=N/NC(=O)Cc2cccs2)cc1	91*	24%	44*	49%	3%	31
C/C(CC(=O)Nc1cccc(Cl)c1Cl)=N\NC(=O)c1ccccc1C	18	?	11*	?	26%	-15
CC1=C(/C=C/C(C)=C/C=C/C(C)=C/C(=O)Oc2c(C)c(C)c3c(c2C)CC[C@@](C)(CCC[C@H](C)CCC[C@H](C)CCCC(C)C)O3)C(C)(C)CCC1	.	10%	.	-1%	.	.
O=C(NCC1CCCO1)C(c1ccncc1)N(Cc1cccs1)C(=O)CN1C(=O)c2ccccc2S1(=O)=O (stereo unspecified)	30	17%	11*	45%	10%	-26
CCCCOc1ccc(C(=O)NCC(=O)NCCCn2nc(C)cc2C)cc1	.	?	.	?	4%	35
CC(C)NS(=O)(=O)c1ccc(CCC(=O)N2CCCCC2)cc1	5	-3%	-2	0%	3%	20
CC1=C(n2nnc([N+](=O)[O-])n2)C(c2cccnc2)C(C#N)=C(N)O1 (stereo unspecified)	5	?	6	13µM*	-15%	25
COc1ccc(Nc2ncnc3c2oc2ccccc23)cc1	124*	-1%	56*	91%	5%	85
COc1ccccc1CNC(=O)c1ccc2nc3[nH]c4ccccc4c3nc2c1	31	-21%	10	?	?	-86*
CCOc1ccc(-c2ncnn2-c2sc3c(c2C#N)CCCCC3)cc1	.	.	.	.	.	-7
CCN(CC)CC(O)Cn1c2ccccc2c2ccccc21 (stereo unspecified)	-33	.	8	?	?	?
O=C(N/N=C/C(Br)=C/c1ccccc1)c1ccncc1	73*	15µM*	38*	10µM*	?	?
CC(=O)NCCOc1cccc2ccccc12	0	?	7	32%	?	91
O=C(OCCSCCOC(=O)C1CC=CCC1)C1CC=CCC1 (stereo unspecified)	.	.	.	.	24%	0
O=[N+]([O-])c1cccc(-c2cc(-c3cc(Br)ccc3O)[nH]n2)c1	86*	8.3µM*	24*	4.7µM*	10µM*	?
O=C(NCCCN1CCCC1=O)c1ccc2c(c1)OCO2	59*	?	15*	45%	6%	25
COc1cc2ncc3c(-c4ccccc4)nn(-c4ccc(C)cc4)c3c2cc1OC	.	.	.	.	.	15
CC1=NN(C(=S)Nc2ccccc2)C(C)(C)C1	31	?	23	0%	1%	-21
NS(=O)(=O)c1ccc(NC(=O)CN2CCN(S(=O)(=O)c3cccs3)CC2)cc1	.	-10%	.	-18%	14%	-9
CC(C)N=c1c([N+](=O)[O-])nn(C)n1O	14	7%	-5	10%	15%	5
CCCCN(CC)c1nc(N)c(C#N)c(CC#N)c1C#N	-12	3.3µM*	0	.	-29%	?
O=C(Nc1nnc(SCc2ccccc2F)s1)C1=COCCO1	116*	37%	57*	21%	9%	62
CC1CCCN(Cc2nc(Cc3ccccc3Cl)no2)C1 (stereo unspecified)	38*	?	23*	32%	3%	0
CCc1nc(C)cn1S(=O)(=O)c1ccc(Cl)c(Cl)c1OC	.	.	.	.	.	-75*
SMILES	Shiga inhibitor	Pf growth 96h	CHX counter	Pf growth 48h	HCV inh	HCMV inh
C=CCC(C#N)(c1ccc(OC)c(OC)c1)c1cnccn1 (stereo unspecified)	.	?	.	13µM*	-1%	-65*
CCOC(=O)c1ccc2nc(C)c(C)nc2c1	61*	38%	17	49%	18%	55
N=c1oc2ccccc2cc1-c1nc2ccccc2c(=O)[nH]1	60*	50%	14	.	9%	37
CS(=O)(=O)c1ccc(Nc2nc(C(N)c3ccccc3)cs2)cc1 (stereo unspecified)	.	.	.	.	.	37
C=CS(=O)(=O)c1ccc(Oc2ccc(S(=O)(=O)C=C)cc2)cc1	20	.	-1	6%	?	-102*
COc1ccc(CNc2ccc(S(N)(=O)=O)cc2)cc1	-3	?	-1	3%	5%	-35
CCCCNC(=O)NS(=O)(=O)c1ccc(NC(=O)C(NC(N)=O)C(C)CC)cc1 (stereo unspecified)	-2	0%	-5	8%	6%	29
